TRPV1 potentiator – potentiators of human vanilloid receptor 1 (TRPV1); potentiation, % at 8.33 µM; 0.02% of 320,000 active; TRPV1-expressing cells, Fluo-8 calcium influx, capsaicin EC20 potentiation; in the data active = potentiation above about 80%; inconclusive = between about 30% and that limit; note: 0% is about no effect
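TRPV1-expressing cells were cultured overnight at 35.5C and loaded with Fluo-8 calcium dye for 40 to 90 min at room temperature. After a 10 s baseline, compound was added and calcium influx was read kinetically for 3 min (ex 480/em 520 nm).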
Anesthetic bind – candidate novel general anesthetic via apoferritin binding; P02791; apoferritin/1-aminoanthracene competitive binding, fluorescence; Potency, µM (doses to about 77.5 µM), without a hit: at the highest dose activity change, negative = displacement, hits mostly inhibitors; 0.074% of 350,000 active; AID 485281; note: potency is the fitted concentration of half-maximal effect; % is set by controls: 0 for no effect and ±100 for the full control effect; nearly all actives have a fitted effect of over 20% in size
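Steps: apoferritin (10 uM) was premixed with half-saturated 1-AMA in PBS, compounds were pin-transferred, plates stood 10 min at room temperature, fluorescence was read at 380/535 nm, and curves were fitted with a Hill equation.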
A-T KAP1 phos – potential ataxia-telangiectasia treatments restoring KAP-1 phosphorylation; F2112 A-T fibroblasts, KAP-1 phosphorylation AlphaLISA; neocarzinostatin DNA damage 30 min before lysis; Potency, µM (highest dose often 57.5 µM), for the others: at the highest dose activation, actives largely listed as activators; 0.19% of 320,000 active; AID 485349; note: potency is the fitted concentration of half-maximal effect; % of control where 0% means no effect; nearly all actives have a fitted effect of over 45% in size
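hTERT-immortalized A-T patient fibroblasts (F2112), 500 cells/well in OPTI-MEM, 1% FBS, got compounds for 60 min, then NCS for 30 min at 37C. Lysates were then assayed for phospho-KAP-1 by AlphaLISA (anti-pKAP1 donor, anti-KAP1 acceptor beads), 6 hr at 25C.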
TRPV1 ag – human TRPV1 agonism. 0.19% of 320,000 active. Q8NER1. TRPV1-expressing cells, Fluo-8 calcium influx, agonist mode. activation, % at 8.33 µM; in the data active = activation above about 80%; inconclusive = between about 30% and that limit; note: 0% is about no effect
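Cells expressing TRPV1 were dye-loaded with Fluo-8 and read kinetically: 10 s baseline, 3 min after compound (agonist portion), then 2 min after EC20 capsaicin (allosteric enhancer portion). Calcium-bound dye fluorescence at 480/520 nm.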
CBFb RUNX1 block – CBF-beta/RUNX1 interaction disruption. Q01196+Q13951. AlphaScreen CBFb-His/RUNX1-biotin binding, biochemical. Potency, µM (titrated, usually from 59.8 µM), inactives show at the highest dose activity, negative = inhibition, usual class: inhibitors. AID 1477. 230,000 tested, under 10 active; note: % of control where 0% means no effect
Target sequence (Q01196 whole entry, looked up): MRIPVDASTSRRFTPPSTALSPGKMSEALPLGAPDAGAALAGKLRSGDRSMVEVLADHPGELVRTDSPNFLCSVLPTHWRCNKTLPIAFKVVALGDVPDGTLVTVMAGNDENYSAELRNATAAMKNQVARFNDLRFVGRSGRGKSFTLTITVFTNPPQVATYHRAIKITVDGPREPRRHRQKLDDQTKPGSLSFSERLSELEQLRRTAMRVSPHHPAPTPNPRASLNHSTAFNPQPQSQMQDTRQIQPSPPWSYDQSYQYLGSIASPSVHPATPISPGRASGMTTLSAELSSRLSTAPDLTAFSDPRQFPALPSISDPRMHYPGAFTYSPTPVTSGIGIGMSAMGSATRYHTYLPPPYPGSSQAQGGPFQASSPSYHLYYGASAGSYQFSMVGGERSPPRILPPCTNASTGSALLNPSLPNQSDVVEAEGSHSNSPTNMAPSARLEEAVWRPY
Target sequence (Q13951 whole entry, looked up): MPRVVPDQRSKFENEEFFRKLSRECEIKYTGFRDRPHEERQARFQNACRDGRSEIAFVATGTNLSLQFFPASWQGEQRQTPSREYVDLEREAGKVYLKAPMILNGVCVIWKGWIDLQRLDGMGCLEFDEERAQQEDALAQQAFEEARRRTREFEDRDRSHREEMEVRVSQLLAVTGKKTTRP
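Room-temperature protein-protein interaction test with 30 nM each of His-tagged CBF-beta and biotinylated RUNX1, 15 min with compound, then 90 min with nickel plus streptavidin beads. Signal read in AlphaScreen mode.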
* marks the source's active call; other numbers are inactive results; ? = inconclusive; nt = no result given; [ ] = dose if it differs, or a comment. A selection: hits, their analogues and other compounds. The true share with any hit is near 0.39%. Unless noted, calls come from the whole dose curve; as a rule, active = well fitted curve in the direction sought with a large enough effect; inconclusive = small, poorly fitted or top-dose-only effect, or another doubt; inactive = no such curve, though single readings can be large; an effect the other way counts as inactive or inconclusive.

SMILES	TRPV1 potentiator	Anesthetic bind	A-T KAP1 phos	TRPV1 ag	CBFb RUNX1 block
C/C(=N\Nc1ccc2nncn2n1)c1ccc(Cl)s1	-11.0	-7.3%	6.2%	114.8*	0.7%
Cc1sc2ncnc(N/N=C/c3cccc(O)c3)c2c1C	-4.1	-2.8%	4.5%	4.5	-15.0%
CCN1C(=O)[C@@H]2[C@H]3C(=CC[C@@H]2C1=O)C1(OCCCO1)[C@H]1O[C@@H]1[C@H]3O	nt	-5.1%[15.3 µM]	nt	nt	-8.8%[13.1 µM]
COc1ccc(CCNC(=O)c2ccc3c(c2)OCCO3)cc1	-14.2	-11.6%	-0.3%	11.9	4.9%
CC(=O)Oc1ccc(C(=O)Nc2ccc(C3(C#N)CCCC3)cc2)cc1	85.9*	-6.2%	1.2%	0.3	nt
O=[N+]([O-])c1cccc(C(=S)N2CCN(c3ccccc3)CC2)c1	-12.5	-17.3%	-2.0%	2.3	1.4%
NC(CC(=O)Nc1ccc(Oc2cc(F)c(F)cc2Br)cc1)C(=O)O (stereo not drawn)	nt	-15.8%	nt	nt	7.4%
N#CCC(=O)N/N=C/c1ccc(N2N=C(c3ccccc3)CC2c2ccccc2)cc1 (stereo not drawn)	?	142.0%	31.6µM*	-1.0	nt
COc1ccc(/C=C/c2c(-c3ccc(OC)cc3)oc(=O)c3cc(OC)c(OC)cc23)cc1	nt	nt	10.6%	nt	nt
CC(=O)c1sc2nsc(SCCN3CCOCC3)c2c1N	-22.9	4.2%	2.1%	14.3	-5.9%
C[C@H]1O[C@@H](n2cnc3c(N)ncnc32)C[C@@H]1OP(=O)(O)OP(=O)(O)OP(=O)(O)O	nt	1.0%	nt	nt	?
C[C@H]1Cc2c(-c3ccccc3)nc3c(c2CO1)CN(C(=O)NCc1ccco1)CC3	nt	nt	nt	nt	5.1%[13.1 µM]
COc1ccccc1[C@H]1C(c2cccc(Cl)c2)=NN(c2ccccc2)[C@@H]1CO	nt	685.2%[110 µM]	10µM*	nt	?
COC(=O)c1cc(NC(=O)Cc2ccccc2[N+](=O)[O-])cc(C(=O)OC)c1	-8.5	3.5%	-0.3%	83.0*	5.9%
CN1CCSc2ccc(C(=O)Nc3cccc(F)c3)cc21	19.6	44.1%	12.2%	?	9.5%
COC(=O)C1=C(C(=O)OC)[C@@H]2Nc3ccccc3[C@@]23C[C@@H](C(=O)OC)N(S(=O)(=O)c2ccc(OC)cc2)C3=N1	nt	nt	nt	nt	-4.6%[13.1 µM]
Cc1ccn2c(NC3CCCCC3)c(-c3cccc(-c4cccc(Cl)c4)c3)nc2c1	3.4	nt	25.1µM*	?	nt
CC1(C)CC2(CCCN(C(=S)Nc3ccccc3)C2)CCO1 (stereo not drawn)	-0.2	2.3%	20µM*	2.8	12.6%
CC1CCCCC1NC(=O)c1cc2c(=O)n3ccccc3nc2n1C (stereo not drawn)	-5.3	94.5%	?	23.7	nt
COc1ccc(C2(C)NC(=O)N(CC(=O)Nc3ccc4[nH]c(=O)[nH]c4c3)C2=O)cc1 (stereo not drawn)	-22.2	nt	0.3%	-2.2	nt
Cc1ccc(NC(=O)COC(=O)CSC(=S)N2CCOCC2)cc1C	-5.1	5.62µM*	-6.3%	?	?
Clc1ccc(C(c2ccccc2Cl)C(Cl)Cl)cc1 (stereo not drawn)	-5.5	nt	28.2µM*	-1.0	?
Cc1ccc(-c2ccc(=O)n(CC(=O)N3CCN(c4cccc(C)c4)C(C)C3)n2)cc1 (stereo not drawn)	4.3	25.1µM*	3.3%	0.7	-6.9%
CCCn1nc(NC(=O)CC(C)C)c2cc3cccc(C)c3nc21	-18.7	1.6%	26.5%	?	nt
CC[C@H](C)[C@H](NC(=O)[C@H](Cc1ccc(O)cc1)NC(=O)[C@H](Cc1cnc[nH]1)NC(=O)[C@H](CCCNC(=N)N)NC(=O)[C@H](CC(C)C)NC(=O)[C@H](C)NC(=O)[C@H](CO)NC(=O)[C@H](Cc1ccc(O)cc1)NC(=O)[C@H](Cc1ccc(O)cc1)NC(=O)[C@H](CCCNC(=N)N)NC(=O)[C@H](C)NC(=O)[C@H](CCSC)NC(=O)[C@H](CC(=O)O)NC(=O)[C@H](CCC(=O)O)NC(=O)[C@H](C)NC(=O)[C@@H]1CCCN1C(=O)[C@H](C)NC(=O)[C@H](CC(=O)O)NC(=O)[C@H](CCC(=O)O)NC(=O)CNC(=O)[C@@H]1CCCN1C(=O)[C@H](CC(N)=O)NC(=O)[C@H](CC(=O)O)NC(=O)[C@@H]1CCCN1C(=O)[C@H](CCCCN)NC(=O)[C@H](CO)NC(=O)[C@@H]1CCCN1C(=O)[C@@H](N)Cc1ccc(O)cc1)C(=O)N[C@@H](CC(N)=O)C(=O)N[C@@H](CC(C)C)C(=O)N[C@@H](CC(C)C)C(=O)N[C@H](C(=O)N[C@@H](CCCNC(=N)N)C(=O)N1CCC[C@H]1C(=O)N[C@@H](CCCNC(=N)N)C(=O)N[C@@H](Cc1ccc(O)cc1)C(N)=O)[C@@H](C)O	nt	-21.3%	nt	nt	7.3%
Cc1cc2nn(-c3ccc(F)cc3)nc2cc1N	3.5	280.7%	25.4%	-3.7	nt
CCOc1cc(/C=C2\CCCc3c2nc2ccccc2c3C(=O)O)ccc1OC	-6.0	338.4%	-13.5%	80.9*	nt
COc1ccc2nc3c(cc2c1)c(NC(=O)CC(C)C)nn3CC(C)C	-14.3	4.2%	34.2%	?	nt

Bioassay records from PubChem.
